The entries come from a sample that favours hits as a whole.
Shiga inhibitor: blocks Shiga toxin action in Vero cells. Vero cells, Shiga toxin protein synthesis inhibition reporter. inhibition, % at 38.7 µM. hit rate 9.2% among 290,000; in the data active = inhibition mostly above about 28%, no sharp cut-off; inactive = mostly below about 43%
Cycloheximide cs: counter-screen hit for Shiga toxin inhibitors, cycloheximide | cell reporter, cycloheximide protein synthesis inhibition counterscreen | max response, % | hit rate 12% among 300,000 | AID 2314; in the data active = max response mostly above about 13%, no sharp cut-off; inactive = mostly below about 14%; note: read at 38.3 µM for the half of the compounds with a filed dose
Tb PYK inh: blocks Trypanosoma brucei pyruvate kinase. Q57TT1. TbPYK enzyme, Kinase-Glo Plus ATP luminescence, 45 min. Potency, µM (top dose mostly 76.8 µM), most hits filed as inhibitors. hit rate 0.12% among 410,000; note: nearly all actives have a fitted effect of over 50% in size
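ADP (130 uM final) triggers the TbPYK reaction after compound addition; incubation is 45 min at room temperature. Kinase-Glo Plus is then added and luminescence imaged. Normalized data are fitted to concentration-effect curves.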
LmPK inh: LmPK (Leishmania mexicana) enzyme inhibition; Q27686; purified LmPK, Kinase-Glo ATP luminescence, 1 h; Potency, µM (top dose mostly 57.5 µM), actives largely listed as inhibitors; hit rate 0.37% among 290,000; AID 1721
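ATP generated from ADP (0.1 mM) and PEP (0.5 mM) by 0.1 nM LmPK over 1 h at room temperature (pH 7.2 imidazole buffer) was detected by coupled luciferase luminescence. Values were normalized to uninhibited and no-enzyme wells.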
FBPA Giardia inh: blocks Giardia fructose-bisphosphate aldolase activity; Potency, µM (highest dose often 59.6 µM), hits mostly inhibitors; hit rate 0.71% among 290,000; purified Giardia FBPA; note: nearly all actives have a fitted effect of over 55% in size
Target sequence (A8B2U2 whole entry, looked up): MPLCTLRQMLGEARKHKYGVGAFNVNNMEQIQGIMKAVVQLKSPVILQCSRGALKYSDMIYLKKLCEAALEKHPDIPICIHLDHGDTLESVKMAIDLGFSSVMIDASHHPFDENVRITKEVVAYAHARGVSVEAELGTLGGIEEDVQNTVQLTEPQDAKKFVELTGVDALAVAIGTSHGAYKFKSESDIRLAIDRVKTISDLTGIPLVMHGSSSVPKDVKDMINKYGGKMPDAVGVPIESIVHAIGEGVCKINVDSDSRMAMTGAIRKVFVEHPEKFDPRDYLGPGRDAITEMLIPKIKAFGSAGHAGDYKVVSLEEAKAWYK
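40 nM FBPA preincubated 10 min at RT with compound (up to 57.5 uM final), then substrate plus GAPDH/TPI/NAD/arsenate coupling and diaphorase/resazurin added. Fluorescence read after 20 min at RT, 525/598 nm.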
Sm TGR block: blocks Schistosoma mansoni thioredoxin glutathione reductase; purified TGR, DTNB reduction, TNB absorbance 405 nm; Q962Y6; AID 485364; hit rate 3% among 360,000; Potency, µM (series often up to 114 µM), actives largely listed as inhibitors; note: nearly all actives have a fitted effect of over 60% in size
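Kinetic colorimetric format: TGR-catalysed, NADPH-driven DTNB reduction monitored via TNB absorbance. Enzyme dispensed at 20 nM; compound exposure 15 min at room temperature before reaction start.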
Hits are given with their value; [ ] = remark or other dose. Unless noted, calls come from the whole dose curve; as a rule, active = well fitted curve in the direction sought with a large enough effect; inconclusive = small, poorly fitted or top-dose-only effect, or another doubt; inactive = no such curve, though single readings can be large; an effect the other way counts as inactive or inconclusive.

Results for Cc1nn(C)c2c1c(C(F)(F)F)cc(=O)n2C(C)C(=O)NCCc1ccccc1 (configuration not stated) ?
Tb PYK inh: inactive; Sm TGR block: inactive

Results for O=C1c2ccccc2NC(c2ccccc2)N1c1ccc(O)cc1 (configuration not stated) ?
Shiga inhibitor: inactive; Cycloheximide cs: inactive; Tb PYK inh: inactive; LmPK inh: inactive; FBPA Giardia inh: inactive; Sm TGR block: inactive

What do the screens show for `CC(=O)c1cccc(NC(=O)NNC(=O)c2ccc3ccccc3c2)c1`?
Shiga inhibitor: inactive; Cycloheximide cs: inactive; Tb PYK inh: inactive; LmPK inh: inactive; FBPA Giardia inh: inactive; Sm TGR block: inactive

How did COc1ccc(Cc2nc3ccc(C(=O)NC(C)Cc4ncccc4C)cc3o2)cc1OC (configuration not stated) do in these assays?
Shiga inhibitor: inactive; Cycloheximide cs: 30; Tb PYK inh: inactive; LmPK inh: inactive; Sm TGR block: inactive

How did COc1ccccc1N1CCN(c2ccc(-c3ccccc3)nn2)CC1 do in these assays?
Shiga inhibitor: 139; Cycloheximide cs: 42; Tb PYK inh: inconclusive; LmPK inh: inconclusive; FBPA Giardia inh: inactive; Sm TGR block: inactive

What do the screens show for `O=C(/C=C/c1ccc([N+](=O)[O-])cc1)OCC(=O)N1CCCC1`?
Tb PYK inh: inactive

What do the screens show for `NC(CCC(=O)NC(CS)C(=O)NCC(=O)O)C(=O)O` (configuration not stated)?
Tb PYK inh: inactive

Results for Cc1ccc(C)n1-c1nnc(N2CCCC(C(=O)NCc3cccc(F)c3)C2)s1 (configuration not stated) ?
Tb PYK inh: inactive; Sm TGR block: inactive

What do the screens show for `CCOc1cc(CNC(=O)Cn2c(=O)c3cccn3c3ccc(F)cc32)cc(OCC)c1OCC`?
Tb PYK inh: inactive; Sm TGR block: inactive

What do the screens show for `Cc1ccc2c(c1)CC[C@H]1CC(=O)CC[C@@]21C`?
FBPA Giardia inh: inactive

Results for C(C#CCCCCCCCCC[n+]1ccccc1)#CCCCCCCCCC[n+]1ccccc1 ?
Shiga inhibitor: inactive; Cycloheximide cs: inactive; Tb PYK inh: inactive; LmPK inh: inactive; FBPA Giardia inh: inactive; Sm TGR block: 40µM

What do the screens show for `CC(C)c1ccccc1NC(=O)C(Cc1c[nH]c2ccccc12)NC(=O)OC(C)(C)C` (configuration not stated)?
Tb PYK inh: inactive; Sm TGR block: inactive

Results for CC(=O)Nc1sc(N/N=C\c2cccc(Cl)c2)nc1-c1cccs1 ?
Shiga inhibitor: inactive; Cycloheximide cs: 19; Tb PYK inh: inactive; LmPK inh: inactive; FBPA Giardia inh: inactive; Sm TGR block: inactive

Results for Nc1nc2c(s1)COc1ccccc1-2 ?
Shiga inhibitor: inactive; Cycloheximide cs: 14; Tb PYK inh: inactive; LmPK inh: inactive; FBPA Giardia inh: inactive; Sm TGR block: inactive

Results for O=C1CSC(c2ccc(F)cc2)N1c1c(F)cccc1F (configuration not stated) ?
Shiga inhibitor: inactive; Cycloheximide cs: 21; Tb PYK inh: inactive; LmPK inh: inactive; FBPA Giardia inh: inactive; Sm TGR block: inactive

What do the screens show for `Cc1csc(SCC(=O)Nc2nc3ccccc3s2)n1`?
Shiga inhibitor: 65.1; Cycloheximide cs: 32.1; Tb PYK inh: inactive; LmPK inh: inactive; FBPA Giardia inh: inactive; Sm TGR block: inactive

Results for O=C(CSc1nnnn1-c1cccc(F)c1)NC1CCCCC1 ?
Tb PYK inh: inactive; Sm TGR block: inactive

What do the screens show for `COc1ccc(-c2cc(-c3n[nH]c(=S)n3-c3ccccc3OC)[nH]n2)cc1`?
Shiga inhibitor: inactive; Cycloheximide cs: inactive; Tb PYK inh: inactive; LmPK inh: 11.2µM; FBPA Giardia inh: inactive; Sm TGR block: inactive

What do the screens show for `CC(C)(C)C(=O)c1sc(Nc2ccccc2)nc1N`?
Shiga inhibitor: 68; Cycloheximide cs: 59; Tb PYK inh: inactive; LmPK inh: inactive; FBPA Giardia inh: inactive; Sm TGR block: inactive

What do the screens show for `Cn1c(CNc2ccccc2O)nc2ccccc21`?
Shiga inhibitor: 75.7; Cycloheximide cs: 23.4; Tb PYK inh: inactive; LmPK inh: inactive; FBPA Giardia inh: inactive; Sm TGR block: inconclusive

How did Cc1ccc2oc(C(=O)N3CCC(O)(c4ccccc4)CC3)c(C)c2c1 do in these assays?
Shiga inhibitor: inactive; Cycloheximide cs: 11.5; Tb PYK inh: inactive; LmPK inh: inactive; FBPA Giardia inh: inactive; Sm TGR block: inactive

Results for O=C1CCC(=O)N1CCc1c[nH]c2ccccc12 ?
Shiga inhibitor: inactive; Cycloheximide cs: inactive; Tb PYK inh: inactive; LmPK inh: inactive; FBPA Giardia inh: inactive; Sm TGR block: inactive

Results for CC(C)OP(=O)(OC(C)C)C(Nc1ccccc1)c1ccc2c(c1)OCO2 (configuration not stated) ?
Shiga inhibitor: inactive; Cycloheximide cs: inactive; Tb PYK inh: inactive; LmPK inh: inactive; FBPA Giardia inh: inactive; Sm TGR block: inactive

What do the screens show for `Cc1nc2sc(-c3ccccc3)cc2c(=O)[nH]1`?
Shiga inhibitor: inactive; Cycloheximide cs: 19.2; Tb PYK inh: inactive; LmPK inh: inconclusive; FBPA Giardia inh: inactive; Sm TGR block: inactive

Results for COCCn1c(=S)[nH]c2cc(C(=O)N3CC(C)CC(C)C3)ccc2c1=O (configuration not stated) ?
Shiga inhibitor: inactive; Cycloheximide cs: inactive; Tb PYK inh: inactive; LmPK inh: inactive; FBPA Giardia inh: inconclusive; Sm TGR block: inactive

How did CCc1ccc(NC(=O)NCCCN2CCCC2=O)cc1 do in these assays?
Shiga inhibitor: 31; Cycloheximide cs: 28; Tb PYK inh: inactive; LmPK inh: inactive; FBPA Giardia inh: inactive; Sm TGR block: inactive

Results for O=C(CSc1nc2cc(Cl)ccc2o1)c1cccs1 ?
Shiga inhibitor: inactive; Cycloheximide cs: 23.2; Tb PYK inh: inactive; LmPK inh: inactive; FBPA Giardia inh: inactive; Sm TGR block: inactive[11.4 µM]

Results for Cc1nc(C)c(/C(O)=C/c2nc3ccccc3oc2=O)s1 ?
Shiga inhibitor: inactive; Cycloheximide cs: 21.8; Tb PYK inh: inactive; LmPK inh: inactive; FBPA Giardia inh: inactive; Sm TGR block: inactive

Results for c1ccc(-c2nccc(-c3ccco3)n2)nc1 ?
Shiga inhibitor: 42; Cycloheximide cs: inactive; Tb PYK inh: inactive; LmPK inh: inactive; FBPA Giardia inh: inactive; Sm TGR block: inactive

How did COc1ccc(NC(=S)N2CCC(c3ccccc3)C2)cc1 (configuration not stated) do in these assays?
Shiga inhibitor: 84; Cycloheximide cs: 40; Tb PYK inh: inactive; LmPK inh: inactive; FBPA Giardia inh: inactive; Sm TGR block: inactive

How did CCOC(=O)/C=C1\CN(Cc2cc(OC)c(OC)c(OC)c2)S(=O)(=O)c2ccc(C(F)(F)F)cc21 do in these assays?
Shiga inhibitor: inactive; Cycloheximide cs: inactive; Tb PYK inh: inactive; LmPK inh: inactive; FBPA Giardia inh: inactive; Sm TGR block: 28µM

How did O=C(Cc1ccccc1)Nc1cccc(-c2nc3ncccc3o2)c1 do in these assays?
Shiga inhibitor: inactive; Cycloheximide cs: inactive; Tb PYK inh: inactive; LmPK inh: inactive; FBPA Giardia inh: inactive; Sm TGR block: inactive

How did Nc1nc(N2CCN(C(=O)c3ccco3)CC2)nc2ccccc12 do in these assays?
Shiga inhibitor: 67.1; Cycloheximide cs: 28.0; Tb PYK inh: inactive; LmPK inh: inactive; FBPA Giardia inh: inactive; Sm TGR block: inactive
